Source: PubChem BioAssay (National Center for Advancing Translational Sciences (NCATS))
Most compounds without a hit are left out; they make up all but 19% or so of the library.
BCR signal inh: chronic active BCR signaling inhibition; Potency, µM (titrated, usually from 46.1 µM), inactives show top-dose activity change, negative = inhibition, most hits filed as inhibitors; hit rate 0.05% among 340,000; ABC-DLBCL IkBa-CBG/CBR reporter, luminescence ratio, 4 h; active = well fitted inhibition curve with a large enough effect in the signal ratio, with a control signal flat, not every such curve was filed as active; inconclusive = small, poorly fitted or top-dose-only effect, or effect the other way, or a change in a side signal; the % refers to the signal ratio;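 note: potency is the fitted concentration of half-maximal effect; plate controls were basal doxycycline-induced cells for no effect and cells given 10 µM MG132 for full effect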
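Cell line TMD8 (human ABC DLBCL), stably expressing tet-inducible CBG68-IkBa fusion and CBR; IMDM/0.5% FBS; cpd up to 46 uM; dox induction, 4 h, 37C/5% CO2; dual luminescence; green/red ratio; MG132 control.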
IL-1B inflam inh: inflammasome signaling inhibition, IL-1 beta readout; THP-1 LPS/ATP IL-1B secretion, AlphaLISA, 16 h; stronger effect = lower value; hit rate 4.7% among 360,000; activity change, % at 57.5 µM; in the data active = activity change below about -50%; inconclusive = mostly about -30% to -49%; note: % is set by controls: 0 for no effect and ±100 for the full control effect
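Secreted IL-1B measured by AlphaLISA bead assay after 16 h compound exposure of THP-1 cells; compounds (final up to 57.5 uM) added 1 h before LPS (250 ng/mL) and ATP (1.25 mM) stimulation; lower signal means less secretion.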
DT40 TDP1 CPT: growth inhibition of DT40 Tdp1-/-;hTDP1 cells with camptothecin (screen for TDP1 inhibitors); AID 686979; chicken DT40 Tdp1-/-;hTDP1 cells + 20 nM CPT, ATP luminescence, 48 h; Potency, µM (titrated, usually from 46.2 µM), without a hit: at the highest dose activity change, negative = growth inhibition, hits mostly inhibitors; hit rate 12% among 420,000; note: potency is the fitted concentration of half-maximal effect; % is set by controls: 0 for no effect and ±100 for the full control effect; nearly all actives have a fitted effect of over 55% in size
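Cell growth measured by CellTiter-Glo luminescence after a minimum 48 h, 37 C compound exposure with 20 nM CPT in Tdp1-knockout DT40 cells stably expressing hTDP1, seeded 400/well; qHTS titration format.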
MCF10A rereplic: DNA re-replication induction in MCF 10a cells; hit rate 2.9% among 350,000; Potency, µM (highest dose often 46.1 µM), inactives show at the highest dose activity, positive = re-replication, usual class: activators; MCF 10A DNA re-replication, Hoechst nuclear intensity, 48 h; note: potency is the fitted concentration of half-maximal effect; % of control where 0% means no effect; nearly all actives have a fitted effect of over 50% in size
TDP1 cell noCPT: qHTS for Inhibitors of human tyrosyl-DNA phosphodiesterase 1 (TDP1): qHTS in cells in absence of CPT. DT40 Tdp1-/- hTDP1 cells, no CPT, ATP luminescence, 48 h. Potency, µM (series often up to 46.2 µM), inactives show at the top dose activity change, negative = growth inhibition, most hits filed as inhibitors. hit rate 15% among 420,000; note: potency is the fitted concentration of half-maximal effect; % is set by controls: 0 for no effect and ±100 for the full control effect; nearly all actives have a fitted effect of over 55% in size
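A cellular qHTS used chicken DT40 cells lacking endogenous Tdp1 but carrying stably transfected human TDP1. Compounds were applied without camptothecin, and cell growth kinetics were judged by ATP-dependent luminescence after ≥48 hr.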
SW480 rereplic: DNA re-replication induction in SW480 cells | hit rate 1.8% among 340,000 | SW480 DNA re-replication, Hoechst DNA content imaging, 48 h | Potency, µM (titrated, usually from 46.1 µM), for the others: top-dose re-replication activation, usual class: activators; note: potency is the fitted concentration of half-maximal effect; % of control where 0% means no effect; nearly all actives have a fitted effect of over 55% in size
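Treated cells incubate 48 hr (37 C, 5% CO2), are stained 40 min with Hoechst, and nuclear fluorescence is enumerated; a rise in nuclei with high DNA signal marks re-replication.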
* marks the source's active call; other numbers are inactive results; i = inactive; u = inconclusive; x = no result given; [ ] = remark or other dose. Unless noted, calls come from the whole dose curve; as a rule, active = well fitted curve in the direction sought with a large enough effect; inconclusive = small, poorly fitted or top-dose-only effect, or another doubt; inactive = no such curve, though single readings can be large; an effect the other way counts as inactive or inconclusive.

SMILES	BCR signal inh	IL-1B inflam inh	DT40 TDP1 CPT	MCF10A rereplic	TDP1 cell noCPT	SW480 rereplic
Cc1cnc(SCCN2CCOCC2)nc1C1CCCN(C(=O)c2cccc3c(C)c(C)[nH]c23)C1 (stereo not drawn)	x	x	0%[9.04 µM]	x	16µM*	x
CN(C(=O)CSC1=Nc2ccccc2C2=NC(c3ccccc3)C(=O)N12)C1CCCCC1 (stereo not drawn)	u	7	21µM*	u	u	10%
COc1cc(NC(=O)CCC(=O)N2CCN(S(=O)(=O)c3ccc(C)cc3)CC2)cc(OC)c1	x	-1	-1%	10%	-20%	10%
Cc1ccc(S(=O)(=O)N(CC2CO2)c2cccc([N+](=O)[O-])c2)cc1 (stereo not drawn)	u	-14	12µM*	u	23µM*	18µM*
O=S(=O)(c1ccc(Cl)cc1)N1CCN(c2ccccn2)CC1	4%	-12	9%	u	1%	-8%
O=C(Nc1cccc(S(=O)(=O)N2CCOCC2)c1)c1ccc2c(=O)n3c(nc2c1)CCCCC3	u	-86*	13µM*	u	10µM*	-6%
CC1(Cc2ccc(F)c(Cl)c2)C(=O)Nc2c(Cl)cccc21 (stereo not drawn)	x	25	u	x	16µM*	x
CSc1ccccc1NC(=O)CN(C)Cc1cccc(Cl)c1	11%	3	14%	1%	u	-3%
Cc1ccccc1N1CCN(c2ccccc2NC(=O)/C=C\C(=O)O)CC1	x	16	16µM*	14%	u	-6%
O=C1c2ccccc2C(c2nnnn2-c2ccc3c(c2)OCCO3)N1Cc1cccs1 (stereo not drawn)	x	0	u	x	u	x
Cc1cccc(CSc2nc(=O)c3c(n2C)NC(=O)CC3c2cc(F)cc(F)c2)c1 (stereo not drawn)	x	x	9.2µM*	x	6.5µM*	x
C#Cc1cccc(C(=O)N2CCCC(C(=O)c3ccc(OC)cc3C)C2)c1 (stereo not drawn)	1%	0	-23%	11%	-27%	1%
CC1=CCC2C(=O)N(c3cccc(C(=O)Nc4ccc(Cl)cc4)c3)C(=O)C2C1 (stereo not drawn)	u	-80*	-9%	5%	0%	-1%
Cc1ccccc1N1CCN(C2CCCN(C(=O)CCn3cnnn3)C2)CC1 (stereo not drawn)	-3%	-12	1%	0%	-17%	-10%
Cc1ccc(CN2c3ccccc3-c3nc(SCC(=O)NCc4ccccc4)ncc3S2(=O)=O)cc1	x	x	-18%	x	-7%	x
CC(=O)c1ccc(C(=O)Nc2nnc(-c3ccc(Cl)cc3)o2)cc1	u	44	9.2µM*	13%	9.2µM*	u
O=C(NCCC1=CCCCC1)c1ccc(Cl)c(S(=O)(=O)N2CCCCC2)c1	0%	-13	16µM*	u	23µM*	16%
Cc1ccc(C2c3[nH]c4ccccc4c3CCN2C(=O)CCc2ccccc2)cc1 (stereo not drawn)	x	x	u	x	21µM*	x
N#CC1=C(N)Oc2n[nH]c(-c3cccs3)c2C1C1C=CCCC1 (stereo not drawn)	-17%	-94*	-16%	11%	-20%	3%
CCn1nc(C)cc1C(=O)NCC1CCC2(CCN(Cc3ccccc3F)CC2)O1 (stereo not drawn)	x	x	-12%[9.04 µM]	x	u	x
O=C(N/N=C/c1c(O)ccc2ccccc12)c1ccc(CO)nc1	-10%	114	4.6µM*	u	4.6µM*	u
CCOc1ccc(N2C(=O)CC(Sc3nc(C)cc(C)c3C#N)C2=O)cc1 (stereo not drawn)	0%	-8	u	2%	u	-2%
CC1C(=O)N(Cc2cn(CC3CCCCC3)nn2)CCS(=O)(=O)N1Cc1ccc(-c2ccc(Cl)cc2)cc1 (stereo not drawn)	x	-6	16µM*	x	8.2µM*	x
